Bioassay records (PubChem)
RAD54 inh: RAD54 (human) branch migration inhibition. Q92698. RAD54 Holliday junction branch migration, FAM/BHQ fluorescence. inhibition, % at 10.4 µM. actives 0.14% (n = 360,000);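 active means mean normalized replicate activity at least 40 and at least half of replicates scoring 40 or more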;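 further: 0% = median of neutral control wells and 100% = median of positive control wells; inhibitors cause a drop in the FAM fluorescence signal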
Target sequence (Q92698 whole entry, looked up): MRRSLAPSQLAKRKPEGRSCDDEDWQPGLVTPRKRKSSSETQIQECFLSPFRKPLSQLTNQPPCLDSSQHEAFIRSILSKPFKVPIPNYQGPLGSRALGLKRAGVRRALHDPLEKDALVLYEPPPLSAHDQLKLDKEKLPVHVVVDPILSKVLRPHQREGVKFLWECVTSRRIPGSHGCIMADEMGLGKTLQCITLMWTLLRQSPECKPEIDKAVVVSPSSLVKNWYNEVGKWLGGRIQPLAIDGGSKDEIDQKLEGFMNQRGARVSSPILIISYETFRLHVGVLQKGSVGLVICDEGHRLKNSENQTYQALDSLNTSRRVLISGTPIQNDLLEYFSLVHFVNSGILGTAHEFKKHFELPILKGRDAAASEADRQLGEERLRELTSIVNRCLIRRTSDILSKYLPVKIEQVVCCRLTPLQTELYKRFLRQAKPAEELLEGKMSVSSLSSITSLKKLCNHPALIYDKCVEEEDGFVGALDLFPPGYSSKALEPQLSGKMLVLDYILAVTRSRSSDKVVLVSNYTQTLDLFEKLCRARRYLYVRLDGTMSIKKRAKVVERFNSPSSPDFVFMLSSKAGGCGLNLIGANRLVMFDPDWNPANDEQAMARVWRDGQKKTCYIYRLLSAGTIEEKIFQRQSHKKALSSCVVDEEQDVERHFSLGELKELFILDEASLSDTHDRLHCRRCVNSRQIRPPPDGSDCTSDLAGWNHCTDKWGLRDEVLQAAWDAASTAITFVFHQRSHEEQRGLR
LGR2 antag: Drosophila LGR2 receptor signaling inhibition; HEK293 LGR2, CRE-luciferase, bursicon-stimulated, 4 h; inhibition, % at 9.99 µM; actives 0.35% (n = 380,000); AID 720647;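 active means drop in luminescence signal, shown as inhibition above about 50% in the replicate tests, limit read from the data, passing the limit was not always enough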;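 further: agonist challenge used bursicon conditioned medium at about half maximal strength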
F508del corr: correctors of CFTR F508del function in bronchial epithelial cells; CFBE cells, YFP halide quenching; stimulated with forskolin plus potentiator P3; % fluorescence drop versus neutral controls; activity (quench increase), % at 7.58 µM; actives 0.36% (n = 350,000); AID 720511;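 active means mean added fluorescence quench of at least 8% versus neutral control, with both replicates also reaching 8%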;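 further: cells transiently co-express mutant CFTR-F508del with the halide-sensitive YFP; corrector assay measuring rescue of mutant channel to the surface after 24 h compound exposure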
RAD52 anneal inh: inhibitors of human RAD52 DNA annealing | recombinant RAD52 DNA annealing, FRET fluorescence | inhibition, % at 18.7 µM | actives 0.46% (n = 360,000);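 active means every replicate showing at least 50% inhibition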
INS-1E GSIS act: primary screen for activators of insulin secretion dependent on glucose, INS-1E cells, GLuc reporter luminescence. INS-1E GLuc reporter insulin secretion, 2-3 h. activation, % at 16.6 µM. AID 743287. actives 0.61% (n = 370,000);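 active means lowest replicate activation of at least 40%, so every replicate reaches that level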;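 further: 0% = median of neutral control wells and 100% = median of IBMX positive control wells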
EWS-Fli block: inhibitors of EWS/Fli oncoprotein transcriptional activity. A673 NR0B1-luciferase reporter, viability-normalised. inhibition, % at 12.6 µM. actives 0.67% (n = 350,000). AID 651661;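 active means mean inhibition of at least 50% after viability correction, with every replicate also passing that limit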;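 further: firefly luciferase signal divided by Alamar Blue viability fluorescence both relative to DMSO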
Active calls of the source: *; ? = inconclusive; / = no result shown; ! = a repeat was not active. An excerpt weighted towards active compounds, which were near 1.8% of everything screened.

SMILES	RAD54 inh	LGR2 antag	F508del corr	RAD52 anneal inh	INS-1E GSIS act	EWS-Fli block
O=[N+]([O-])c1ccc2nc(NCCCO)nc(-c3ccccc3)c2c1	/	-18	/	/	22	/
CC1(C)SC2c3ccccc3C(=O)N2[C@@H]1C(=O)NC1CCCC1 (some centres undefined)	-7	-8	3	-6	-5	4
CC1CCN(CCOc2cc(Cl)ccc2Cl)CC1	0	-9	0	-10	21	-3
Cc1cccc2[nH]c3c(N4CC=C(c5ccc(F)cc5)CC4)ncnc3c12	-1	1	1	-13	41*	-9
COC(=O)COc1ccc(S(=O)(=O)NCCC2=CCCCC2)cc1C	/	-1	1	-21	-45	11
CCC1(C)Cc2ccccc2-c2nc[nH]c(=O)c21 (centres undefined)	10	-4	8.6*	-10	29	15
N#CC1=C(N)NC(=S)C(C(N)=O)C1c1ccccc1F (centres undefined)	-6	-20	-6	-10	-33	6
Cc1ccsc1/C=N\NC(=O)c1n[nH]c2c1CCC2	2	78*	/	/	1	/
CCNC(=O)C1(C)CCCN1Cc1cccc(C(F)(F)F)c1 (centres undefined)	-9	-10	-2	-9	44*	-5
Cn1nccc1C(=O)N/N=C/c1c(O)ccc2ccccc12	-2	6	11*	-17	-8	-9
O=C(NCCc1ccc(F)cc1)c1cc([N+](=O)[O-])ccc1N1CCOCC1	-2	-5	2	-17	-11	-2
Cc1ccnc(NC(=O)c2ccc(C(=O)c3ccccc3)cc2)c1	-9	55*	2	-9	0	?
O=C(Oc1ccc2c(c1)OCO2)c1ccc(F)cc1Cl	-2	/	/	/	-5	/
N#C/C(=C\c1ccc(-c2ccc(F)cc2)o1)C(=O)Nc1nc(-c2cccs2)cs1	/	29	/	-76	2	-10
Nc1ccn(C2OC(CO)C(O)C2F)c(=O)n1 (centres undefined)	-9	-13	0	-79	29	-14
Cc1cc(C(=O)CN2C(=O)C(=O)N(Cc3ccco3)C2=O)c(C)n1CCc1ccc(F)cc1	-3	15	-1	-20	2	4
Cc1ccc(COc2ccccc2-c2cc(C(=O)N/N=C/c3cccnc3)[nH]n2)cc1	/	6	9.7*	-9	8	58*
Clc1ccc(-c2nc(NCCCN3CCOCC3)c3ccccc3n2)cc1	24	16	2	2	-22	11
COc1ccc(C=C2c3ccccc3C(=O)c3ccccc32)c(OC)c1	/	0	0	-10	9	52*
O=C(Cc1cccc(NC(=O)C2CCCN(C(=O)C3CCCCC3)C2)c1)Nc1ccc(C(=O)N2CCOCC2)cc1 (centres undefined)	13	10	-5	-5	-5	-14
COc1ccc(/C=C/c2c(-c3cccc(C)c3)oc3ccc(N4CCOCC4)cc23)cc1	-1	-6	-1	-15	-1	6
Cc1ccc2[nH]c(=O)c(CN(CC3CCCO3)C(=O)c3cccs3)cc2c1 (centres undefined)	-7	-18	-3	4	156*	7
S=C1NC[C@H](c2ccccc2)N1CCCCC1CCCCC1	12	1	-3	-2	11	4
COc1ccccc1NC(=O)CSc1nnc(CSc2nc(C)cc(C)n2)o1	/	28	-2	-12	11	-3
COc1cc(/C=C2\N=C(c3ccccc3)NNC2=O)cc(OC)c1OC	-8	10	7	-17	8	56*
SMILES	RAD54 inh	LGR2 antag	F508del corr	RAD52 anneal inh	INS-1E GSIS act	EWS-Fli block
O=C(Nc1ccccc1)c1ccccc1NC(=O)C1CCCCC1	0	/	/	/	/	/
C[C@@H]1CCCCO[C@H](CN(C)CC2CCCCC2)[C@H](C)CN([C@@H](C)CO)C(=O)c2cc(NC(=O)Nc3ccc(C(F)(F)F)cc3)ccc2O1	7	-4	-3	-6	10	81*
CC1=C(C(=O)N(C(C)C)C(C)C)CC(CC(=O)NCCc2ccccn2)C(=O)N1Cc1ccc(C(C)(C)C)cc1 (centres undefined)	4	16	1	-7	-36	3
O=[N+]([O-])c1ccc(C(O)CN2CCN(C/C=C/c3ccccc3)CC2)cc1 (centres undefined)	-2	-9	1	-9	51*	11
N#Cc1cccc(-c2ccc(C3[C@@H]4CN(Cc5ccccc5F)C[C@H]3N4)cc2)c1 (some centres undefined)	/	4	2	83*!	2	-1
Cc1ccc2nc(SCC(=O)Nc3ccccc3N3CCOCC3)c(C#N)cc2c1	5	/	/	/	/	/
Cc1cc(/C(N)=N/OC(=O)c2cccc(Cl)c2)no1	2	-62	-1	0	-5	-57
CCCCN(C)CCNC(=O)c1cc(-c2cccnc2)nc2ccc(S(=O)(=O)N3CCC(C)CC3)cc12	-11	10	0	-16	9	/
O=C(c1cccnc1)N1CC[C@@H]2[C@H](CO)Nc3ccc(C4=CCCCC4)cc3[C@@H]21	/	0	8.1*	8	-14	/
